An excerpt weighted towards active compounds, which were near 1.6% of everything screened.
KCNQ2 block = inhibitors of rat KCNQ2 potassium channel; 310,000 compounds, 1.1% hits; AID 2156; O88943; B-score at 10 µM; CHO-K1 KCNQ2, FluxOR thallium flux, 20 min; active compounds read low;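 active = fluorescence ratio B-score at most minus 3 library SDs, with starting brightness B-score within 2 library SDs, cut at about -5.5 in these data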
KCNQ2 enhance = enhances the rat KCNQ2 potassium channel. O88943. CHO-K1 KCNQ2, FluxOR thallium flux fluorescence; active compounds read high. B-score at 10 µM. 310,000 compounds, 0.54% hits;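 active = fluorescence ratio B-score at least 3 SD of library B-scores, with initial fluorescence B-score within 3 of them, cut at about 5.3 in these data; same plate scores as AID 2156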;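 note: B-score of peak minus minimum over baseline fluorescence ratio after K+ and Tl+ stimulus; positive B-score means potentiation of KCNQ2 with more thallium influx and brighter signal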
Kir21 conf inh = confirmation of mouse Kir2.1 potassium channel inhibitors. shares compounds with KCNQ2 enhance. Kir2.1-expressing cells, FluxOR thallium flux fluorescence; active compounds read low. Tl flux remaining, % of negative control (active compounds read low), % at 10 µM. 2,300 compounds, 41% hits. AID 2032;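 active = Primary-screen hit whose thallium flux fell at least 3 control SD below untreated wells in both duplicates, with normal baseline fluorescence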
HEK293 ctr = alters thallium flux in parental HEK293 cells, Kir2.1 counter-screen; shares compounds with KCNQ2 enhance; FluxOR thallium flux fluorescence; 0% = unstimulated blank wells; FluxOR signal as % of negative control (100 = no effect), % at 10 µM; 2,300 compounds, 19% hits; AID 2105;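 active = dye signal at least 3 control SD above or below untreated wells in both duplicates, raw fluorescence within 3, either direction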;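 note: percent is based on the flux ratio of peak minus minimum fluorescence over baseline F0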
CHO-K1 Tl ctr = counter-screen for KCNQ2 potentiators: effect in parental CHO-K1 cells; shares compounds with KCNQ2 enhance; FluxOR thallium flux fluorescence; zero = vehicle mean+3SD, 100% = vehicle-minus-blank window; activity increase over 3SD of controls, % at 10 µM; 1,200 compounds, 43% hits; AID 2282;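 active = signal rise of at least 3 SD above the untreated control mean, in both duplicate wells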;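 note: counter screen of KCNQ2 potentiator hits so any rise reflects channel-independent effects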
KCNQ1 sel pot = tests whether KCNQ2 potentiators also act on human KCNQ1; AID 2283; 1,200 compounds, 28% hits; activation over 3SD threshold, % at 10 µM; CHO KCNQ1 stable, FluxOR thallium flux fluorescence; beyond 3SD, as % of vehicle-control signal; shares compounds with KCNQ2 enhance;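 active = fluorescence ratio rise of at least 3 SD of vehicle wells above their mean, in both replicate wells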
KCNQ2 pot conf = confirmation of rat KCNQ2 potassium channel potentiators; shares compounds with KCNQ2 enhance; CHO-KCNQ2 cells, FluxOR thallium flux fluorescence; potentiation, less the hit threshold, % at 10 µM; 1,200 compounds, 68% hits; AID 2287;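 active = fluorescence ratio rising 3 SD or more over the vehicle control mean in both replicates, plus primary screen hit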;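 note: peak minus minimum thallium fluorescence divided by baseline after K/Tl stimulus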
Kir2-1 sel = selectivity of KCNQ2 potentiators: effect on mouse Kir2.1 | HEK293 Kir2.1, FluxOR thallium flux fluorescence | activity over 3SD threshold, % at 10 µM | shares compounds with KCNQ2 enhance | 1,200 compounds, 2% hits;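 active = fluorescence ratio rise of at least 3 SD above the vehicle-control mean, seen in both replicates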
KCNQ2 W236L MoA = potentiates the retigabine-insensitive rat KCNQ2 W236L mutant channel; 940 compounds, 10% hits; shares compounds with KCNQ2 enhance; current increase over 3SD of negative controls (%), active compounds read high, % at 25 µM; CHO KCNQ2-W236L, automated patch clamp current;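 active = current increase at least 3 SD of the untreated controls above them in both duplicate recordings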
Target sequence (O88943 whole entry W236L, looked up): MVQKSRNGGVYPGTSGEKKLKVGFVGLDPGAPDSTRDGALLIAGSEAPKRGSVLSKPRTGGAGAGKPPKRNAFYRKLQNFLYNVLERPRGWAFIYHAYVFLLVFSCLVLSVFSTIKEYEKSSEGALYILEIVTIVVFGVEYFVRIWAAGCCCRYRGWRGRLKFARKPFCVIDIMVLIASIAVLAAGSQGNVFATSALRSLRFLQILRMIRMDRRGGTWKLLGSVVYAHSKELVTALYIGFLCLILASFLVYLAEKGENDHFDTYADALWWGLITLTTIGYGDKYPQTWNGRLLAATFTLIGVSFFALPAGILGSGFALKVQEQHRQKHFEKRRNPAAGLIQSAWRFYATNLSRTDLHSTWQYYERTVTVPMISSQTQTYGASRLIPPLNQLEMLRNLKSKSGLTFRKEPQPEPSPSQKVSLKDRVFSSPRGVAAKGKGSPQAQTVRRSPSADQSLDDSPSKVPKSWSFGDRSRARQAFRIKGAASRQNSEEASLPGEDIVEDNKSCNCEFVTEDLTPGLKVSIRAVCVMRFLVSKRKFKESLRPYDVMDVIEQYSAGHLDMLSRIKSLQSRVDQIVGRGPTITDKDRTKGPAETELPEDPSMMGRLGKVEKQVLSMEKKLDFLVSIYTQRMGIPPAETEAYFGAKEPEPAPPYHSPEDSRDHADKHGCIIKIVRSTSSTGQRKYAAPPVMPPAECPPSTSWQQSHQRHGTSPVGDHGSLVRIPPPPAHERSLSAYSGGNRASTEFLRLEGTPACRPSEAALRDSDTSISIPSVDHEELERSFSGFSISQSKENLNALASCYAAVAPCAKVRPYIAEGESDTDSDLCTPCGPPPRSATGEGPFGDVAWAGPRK
Large screens that a line does not name were inactive (follow-up assays come after a bar, where shown).

CC1(c2ccccc2)CC(C)(C)N2C(=O)/C(=C3\SC(=S)NC3=O)c3cccc1c32 (centres undefined)	KCNQ2 enhance 32.5 | Kir21 conf inh inactive | HEK293 ctr inactive | CHO-K1 Tl ctr inactive | KCNQ1 sel pot inactive | KCNQ2 pot conf 4.3 | Kir2-1 sel inactive | KCNQ2 W236L MoA inactive
Cc1cccc(NC(=O)C2CC3CCC2C3)c1C (centres undefined)	KCNQ2 enhance 6.93 | Kir21 conf inh inactive | HEK293 ctr inactive | CHO-K1 Tl ctr inactive | KCNQ1 sel pot inactive | KCNQ2 pot conf 13.5 | Kir2-1 sel inactive | KCNQ2 W236L MoA inactive
Cc1[nH]n(-c2ccccc2)c(=O)c1CCO	none
CC(=O)c1c(C)[nH]c(-c2ccccc2)nc1=S	KCNQ2 enhance 5.98 | Kir21 conf inh inactive | HEK293 ctr 167.5% | CHO-K1 Tl ctr 41.2 | KCNQ1 sel pot inactive | KCNQ2 pot conf inactive | Kir2-1 sel inactive | KCNQ2 W236L MoA inactive
Cc1ccc(C(C2C(=O)CC(C)(C)CC2=O)C2C(=O)CC(C)(C)CC2=O)s1	KCNQ2 enhance 5.62 | Kir21 conf inh inactive | HEK293 ctr inactive | CHO-K1 Tl ctr inactive | KCNQ1 sel pot inactive | KCNQ2 pot conf inactive | Kir2-1 sel inactive
Cc1cc2c(cc1S(=O)(=O)NCCc1ccccc1)NC(=O)CO2	none
CCc1cc2c3c([nH]c2cc1S(=O)(=O)N1CCC2(CC1)OCCO2)CCCC3=O	none
Cc1onc(-c2ccccc2)c1C(=O)Nc1nc(-c2cc(F)ccc2F)cs1	none (no result: KCNQ2 enhance)
COc1ccc(N/C=C(\C#N)S(=O)(=O)c2ccc(Cl)cc2)c(OC)c1	none (no result: KCNQ2 enhance)
O=C1NC(c2ccccc2)=C(c2nc3ccccc3s2)C(c2ccccc2)N1 (centres undefined)	KCNQ2 enhance 5.9 | Kir21 conf inh inactive | HEK293 ctr inactive | CHO-K1 Tl ctr 18 | KCNQ1 sel pot inactive | KCNQ2 pot conf 8.2 | Kir2-1 sel inactive | KCNQ2 W236L MoA inactive
O=c1c2ccccc2sn1-c1ccccc1	none (no result: KCNQ2 enhance)
CC(=O)N1c2ccc(S(=O)(=O)NCC3CCC(C(=O)N4CCC(C)CC4)CC3)cc2CC1C (centres undefined)	none (no result: KCNQ2 enhance)
CCn1c(SCCOc2ccc(Cl)cc2)nnc1-c1cccs1	none (no result: KCNQ2 enhance) | Kir21 conf inh 69% | HEK293 ctr inactive
CC1CCN(C(=O)CCNS(=O)(=O)c2ccccc2)CC1	none
O=c1c2cc(O)c(O)cc2oc2cc(O)c(C3OC(CO)C(O)C(O)C3O)c(O)c12 (centres undefined)	none (no result: KCNQ2 enhance)
O=C(Cc1ccccc1)NCC(=O)N1CCC1	none
CC(O)CNc1nc2ccccc2n1-c1ncnc2sc3c(c12)CCC3 (centres undefined)	none (no result: KCNQ2 enhance) | Kir21 conf inh 78% | HEK293 ctr inactive
Oc1ccccc1CN1CCN(C(O)(c2ccccc2)c2ccccc2)CC1	none (no result: KCNQ2 enhance) | Kir21 conf inh 65.5% | HEK293 ctr inactive
CCOc1cc(CNCCO)cc(Br)c1OCc1cccs1	none | Kir21 conf inh 23% | HEK293 ctr inactive
CN(C)CC/C=C1\c2ccccc2Sc2ccc(Cl)cc21	none | Kir21 conf inh 26% | HEK293 ctr inactive
CCOC(=O)CSc1nc(CC)nc2ccccc12	none
Cc1ccccc1NC(=S)NC(NC(=O)COc1ccccc1)C(Cl)(Cl)Cl (centres undefined)	none (no result: KCNQ2 enhance)
N/C(=N\OS(=O)(=O)c1ccc(Br)cc1)c1ccncc1	KCNQ2 enhance 5.6 | Kir21 conf inh inactive | HEK293 ctr inactive | CHO-K1 Tl ctr 24 | KCNQ1 sel pot inactive | KCNQ2 pot conf inactive | Kir2-1 sel inactive
CN(C(=O)CSc1nc2[nH]ncc2c(=O)[nH]1)c1ccccc1	none
Cc1nnc2c(NC3CCCCC3)nc3ccccc3n12	none
COc1cccc(CNC(=O)N2CCN(c3ccccc3Cl)CC2)c1	none
CCCCn1c(-c2ccncc2)nc2c1c(=O)[nH]c(=O)n2CC(C)C	none (no result: KCNQ2 enhance)
Cc1ccc(C2Cc3cc(O)c(O)cc3CN2)cc1 (centres undefined)	none (no result: KCNQ2 enhance) | Kir21 conf inh 28% | HEK293 ctr 62%
Cc1noc(C)c1CCC(=O)N1CCCC(N2CCN(c3ccc(F)cc3)CC2)C1 (centres undefined)	none (no result: KCNQ2 enhance)
CCCCCn1c(=S)[nH]c2ncccc2c1=O	none
CC(C)c1nnc(NC(=O)c2nc(S(=O)(=O)Cc3ccccc3)ncc2Cl)s1	KCNQ2 enhance 15 | Kir21 conf inh inactive | HEK293 ctr inactive | CHO-K1 Tl ctr 23 | KCNQ1 sel pot inactive | KCNQ2 pot conf 94 | Kir2-1 sel inactive | KCNQ2 W236L MoA 29%
COC(=O)C(Cc1cccc(C)n1)(c1ccccc1)c1ccccc1	none (no result: KCNQ2 enhance)
CCOc1ccc(CN(C(=O)c2cc(=O)c3cc(C)cc(C)c3o2)C2CCS(=O)(=O)C2)cc1 (centres undefined)	none (no result: KCNQ2 enhance)
N#Cc1nc(Cc2cccc3ccccc23)oc1N1CCOCC1	none
C(=N\NC(=Nc1ccccc1)c1ccccn1)/c1ccccn1	none (no result: KCNQ2 enhance)
NC(=O)CCn1c2ccccc2c2ccccc21	none
O=S(=O)(CCc1ccncc1)c1ccc(Cl)cc1	none (no result: KCNQ2 enhance)
CCOc1ccccc1OCC(=O)OCC(=O)c1c(C)[nH]c2ccccc12	none
C=CCn1c(CCCNC(=O)C(C)(C)C)nc2ccccc21	none
CCNC(=S)/N=C(/Nc1ccccc1)Nc1nc(C)cc(C)n1	none | Kir21 conf inh inactive | HEK293 ctr inactive
CCOC(=O)c1c(NC(=O)CN2CCN(C(=O)c3ccco3)CC2)sc2c1CCCC2	none | Kir21 conf inh inactive | HEK293 ctr inactive
CCC1=NN(C(=O)c2ccccc2O)C(O)(c2ccccc2)C1 (centres undefined)	KCNQ2 enhance 11 | Kir21 conf inh inactive | HEK293 ctr 148% | CHO-K1 Tl ctr inactive | KCNQ1 sel pot inactive | KCNQ2 pot conf 14 | Kir2-1 sel inactive | KCNQ2 W236L MoA inactive
O=C(Nc1ccccc1C(=O)NCCCN1CCOCC1)c1ccc(F)cc1	none
CCCS(=O)(=O)N1CCCC(c2nc(-c3cccc(OC)c3)no2)C1 (centres undefined)	none (no result: KCNQ2 enhance)
Cc1ccccc1NC(=O)CN1CCc2ccccc2C1	none (no result: KCNQ2 enhance)
Cc1ccccc1NC(=O)CC1SC(=Nc2ccc(O)cc2)NC1=O (centres undefined)	none
CCCC(=O)NCc1ccccc1Cl	none (no result: KCNQ2 enhance)
